Binding signal data for six sequences are collected here from article PMC8384837, “Expanding the binding specificity for RNA recognition by a PUF domain”.

What all share (test): yeast three-hybrid, YBZ-1, SC-Leu-His + 0.5 mM 3-AT, 4 days
Holding throughout (settings): tags: N-Gal4 AD-HA kept; label: inside an RPR1-promoter hybrid RNA with tandem MS2 sites; ssRNA

For one test, the target named is PUM1 PUF domain R4-FGC (Homo sapiens, UniProt Q14671 828-1176, N971F;H972G;Q975C). An outline of the steps: (§1)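 The interaction score is the log change in variant frequency from input to selection. Scores were computed in log2 with a pseudocount of 1 for absent variants, using Illumina sequencing of PCR-amplified repeat regions. The input came from four days on SC-Leu and the selection from four days on SC-Leu-His + 0.5 mM 3-AT. The cells were strain YBZ-1 (LexA–MS2 coat fusion, HIS3 reporter) co-expressing Pumilio-1 PUF domain libraries and matching RNA elements from a centromeric plasmid.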

Another test concerns the target PUM1 PUF domain R5-QKA (Homo sapiens, UniProt Q14671 828-1176, C1007Q;R1008K;Q1011A). An outline of the steps: as §1
A further test deals with PUM1 PUF domain R5-KRF (Homo sapiens, UniProt Q14671 828-1176, C1007K;Q1011F). An outline of the steps:
as §1

In the next test the target is PUM1 PUF domain R5-RYG (Homo sapiens, UniProt Q14671 828-1176, C1007R;R1008Y;Q1011G). An outline of the steps:
as §1

The target in a further test is PUM1 PUF domain R5-KGT (Homo sapiens, UniProt Q14671 828-1176, C1007K;R1008G;Q1011T). An outline of the steps: as §1
The next test addresses PUM1 PUF domain R5-GYL (Homo sapiens, UniProt Q14671 828-1176, C1007G;R1008Y;Q1011L). In short, it runs like this: as §1
In another test the target is PUM1 PUF domain R5-WHR (Homo sapiens, UniProt Q14671 828-1176, C1007W;R1008H;Q1011R). In short, it runs like this:
as §1

A further test has as its target PUM1 PUF domain R3-FFL (Homo sapiens, UniProt Q14671 828-1176, C935F;R936F;Q939L). In short, it runs like this: as §1
The target of the next test is PUM1 PUF domain R3-RAC (Homo sapiens, UniProt Q14671 828-1176, C935R;R936A;Q939C). An outline of the steps:
as §1

A further test has as its target PUM1 PUF domain R3-RCR (Homo sapiens, UniProt Q14671 828-1176, C935R;R936C;Q939R). In short, it runs like this:
as §1

As to “GGCUAGAACUAGUGGAUCCCCCGGCGCCCGGCGGCUCGAGCCCGGGUAAGUGUACAUAGUCUGCAUGCCGCCGGGCGCCAUGCCUGCAGGUCGACUCUAGAAAACAUG”, the binding signal with PUM1 PUF domain R4-FGC is 0.93 log2 enrichment (interaction score).
Turning to “GGCUAGAACUAGUGGAUCCCCCGGCGCCCGGCGGCUCGAGCCCGGGUAAGUGUCAAUAGUCUGCAUGCCGCCGGGCGCCAUGCCUGCAGGUCGACUCUAGAAAACAUG”, the binding signal with PUM1 PUF domain R5-QKA was 2.79 log2 enrichment (interaction score); with PUM1 PUF domain R5-KRF, 2.59 log2 enrichment (interaction score); with PUM1 PUF domain R5-RYG it was 5.09 log2 enrichment (interaction score); with PUM1 PUF domain R5-KGT it was 2.31 log2 enrichment (interaction score); in the test with PUM1 PUF domain R5-GYL, 0.48 log2 enrichment (interaction score); with PUM1 PUF domain R5-WHR, 3.55 log2 enrichment (interaction score).
“GGCUAGAACUAGUGGAUCCCCCGGCGCCCGGCGGCUCGAGCCCGGGUAAGUGUAAAUAGUCUGCAUGCCGCCGGGCGCCAUGCCUGCAGGUCGACUCUAGAAAACAUG”: the binding signal with PUM1 PUF domain R5-RYG was 2.94 log2 enrichment (interaction score); with PUM1 PUF domain R4-FGC it was 1 log2 enrichment (interaction score); in the test with PUM1 PUF domain R3-FFL, 3.27 log2 enrichment (interaction score).
As for “GGCUAGAACUAGUGGAUCCCCCGGCGCCCGGCGGCUCGAGCCCGGGUAAGUGUAUAUAGUCUGCAUGCCGCCGGGCGCCAUGCCUGCAGGUCGACUCUAGAAAACAUG”, the binding signal with PUM1 PUF domain R4-FGC is 3.05 log2 enrichment (interaction score).
On to “GGCUAGAACUAGUGGAUCCCCCGGCGCCCGGCGGCUCGAGCCCGGGUAAGUGUAAUUAGUCUGCAUGCCGCCGGGCGCCAUGCCUGCAGGUCGACUCUAGAAAACAUG”, for which the values for the binding signal with PUM1 PUF domain R3-RAC and with PUM1 PUF domain R3-RCR were 4.24 log2 enrichment (interaction score) and 2.77 log2 enrichment (interaction score), respectively.
With “GGCUAGAACUAGUGGAUCCCCCGGCGCCCGGCGGCUCGAGCCCGGGUAAGUGUUAAUAGUCUGCAUGCCGCCGGGCGCCAUGCCUGCAGGUCGACUCUAGAAAACAUG”, the binding signal with PUM1 PUF domain R5-KGT was 2.93 log2 enrichment (interaction score); with PUM1 PUF domain R5-GYL, 7.41 log2 enrichment (interaction score); in the test with PUM1 PUF domain R5-WHR, 4.76 log2 enrichment (interaction score).
